Bioassay records: PubChem, Broad Institute
The list is a sample of the results.
aSyn 5UTR act – Activators via SNCA 5'UTR binding, MLPCN. alpha-synuclein 5'UTR reporter, activators screen. activity score, % (tested at 7.5 µM), hits read low. actives 7.1% (n = 300,000); in the data active means activity score below about -60%
Active calls of the source: *.

SMILES	aSyn 5UTR act
Cc1cc(/C=C2\SC(=S)NC2=O)c(C)n1-c1cccc(O)c1	-111*
Cc1ccc(SCn2nnc3ccccc3c2=O)c(C)c1	-147*
CN(C(=O)/C=C/c1ccc([N+](=O)[O-])s1)c1ccccc1	-82*
COc1ccc(C2CC(c3ccc(OC)c(OC)c3)=NN2S(C)(=O)=O)cc1 (stereo unspecified)	-169*
COc1ccc(NC(=O)CSc2nccn2Cc2ccco2)cc1	-96*
Cc1ccccc1-c1nc(Cc2ccccc2)no1	-129*
COc1ccccc1NS(=O)(=O)c1cccc(NC(=O)c2cc3ccccc3oc2=O)c1	-114*
CC1(C)Cc2c(sc(NC(=O)COc3cccc4ccccc34)c2C#N)C(C)(C)N1	72
CC(=O)c1cccc(Nc2nc(-c3cccc([N+](=O)[O-])c3)cs2)c1	-222*
Cc1nc(NCc2ccccc2)sc1C(=O)Nc1ccccc1	-148*
COC(=O)C1(C)CCC(C(=O)Nc2ccccc2)C1(C)C (stereo unspecified)	62
CSc1ncc(-c2ccc(Cl)cc2)[nH]1	-145*
O=C(O)c1ccc(N=Nc2c(O)[nH]c3ccc(Br)cc23)cc1	-188*
CCc1nnc(NC(=O)c2ccc(-c3ccccc3Cl)o2)s1	-160*
Cc1cc(C)c2sc(NC(=O)C3CC3)nc2c1	-89*
CC(C)Cc1cc(C(=O)Nc2ccc3c(c2)OCO3)no1	-184*
Cc1ccc(NC(=O)c2cnccn2)nc1	-78*
Cc1ccc(-c2nc(C#N)c(NCCc3ccccn3)o2)cc1	-151*
Cc1cccc(-c2cnn(-c3cccc([N+](=O)[O-])c3)c2N)c1	-75*
CCN=C1S/C(=C\c2ccc(-c3cccc(C(=O)O)c3)o2)C(=O)N1CC	-69*
Cc1ccc(C)c(NC(=O)c2cc(-c3cc(C)ccc3O)n[nH]2)c1	-211*
Cc1nn(-c2ccc(Cl)nn2)c(=O)c2ccccc12	-89*
N#Cc1c(/N=C/c2cccs2)sc2c1CCCCC2	-186*
Cc1ccc2oc(C(=O)Nc3nnc(C)s3)c(C)c2c1	-68*
c1ccc2[nH]c(SCc3ccc(-c4nnco4)cc3)nc2c1	-142*
SMILES	aSyn 5UTR act
Cc1nnc(Oc2ccccc2F)c2ccccc12	-94*
Cc1noc(C)c1CSc1nc2[nH]ncc2c(=O)n1-c1ccccc1	51
Cc1cc(O)c(C(=O)Cc2csc(C)n2)c(O)c1	-132*
COc1ccc(/C=C/C(=O)NC(=S)N2CCOCC2)cc1	-84*
Cc1ccccc1Cn1cc(NC(=O)c2cc(-c3ccco3)on2)cn1	-76*
COC(=O)CSc1nc2cc(C)cc(C)c2cc1C#N	-180*
C#CCn1cccc(C(=O)Nc2ccc(OC)cc2)c1=O	-63*
O=C(CCCOc1ccccc1)N1CCCc2ccccc21	-73*
O=C(Nc1ccc(Br)cc1)c1ccc(CSC2=NCCS2)cc1	-132*
O=C(O)C(=O)/C(=C\c1ccc(Cl)cc1)c1ccc2ccccc2n1	-226*
Cc1ccc(C(=O)NCCC(=O)N2CCCC2)cc1	-146*
CC1=NN(C(N)=S)C(=O)C1N=Nc1ccc(C)cc1C (stereo unspecified)	-102*
COc1cc(C(c2c(C)[nH][nH]c2=O)c2c(C)[nH][nH]c2=O)ccc1OCc1ccc([N+](=O)[O-])cc1	-146*
Cc1ccc(C(=O)NC2CCc3ccccc3C2=O)cc1 (stereo unspecified)	-169*
COc1cccc(/C=N/n2cnc3ccccc32)c1OC	-191*
O=C(NNC(=O)c1ccccc1OCc1ccc(F)cc1)c1ccccc1O	68
C=CC[n+]1c(/C=C2\C=Cc3cc(C)ccc3N2CC)ccc2ccccc21	67
COc1cccc(NC(=O)Nc2cccc(C)n2)c1	-110*
COc1ccc2nc(NC(=O)CSc3ccccc3)sc2c1	-128*
CC1CC1C(=O)Nc1nc(-c2ccccc2)cs1 (stereo unspecified)	-122*
COc1ccc(Nc2oc(COc3ccccc3OC)nc2C#N)cc1	98
Cc1nc2cc(NC(=O)c3ccc(S(=O)(=O)N(C)c4ccccc4)cc3)ccc2o1	-132*
CCn1c(C)cc(/C=C2/SC(=S)NC2=O)c1C	-67*
CC(=O)c1sc(N/N=C\c2ccc(Br)cc2)nc1C	-79*
Cn1c(=O)[nH]c(=O)c2c1nc(Br)n2Cc1cccc(Br)c1	-70*
SMILES	aSyn 5UTR act
CCOC(=O)Cc1cnc(NC(=O)c2ccccc2)s1	-113*
O=C1CN(c2ccccc2)C(=S)N1C(=O)c1ccccc1	-154*
CC(Sc1nncn1C)C(=O)Nc1nnc(-c2ccccc2)s1 (stereo unspecified)	-83*
CCOC(=O)Nc1ccc2c(C)cc(=O)oc2c1	-178*
CNc1ccc(/C=C(\C#N)c2ccccn2)cc1[N+](=O)[O-]	-157*
CC1(C)C=Cc2cc3ccc(=O)oc3cc2O1	-111*
O=C(/C=C/c1ccccc1[N+](=O)[O-])c1ccccc1Br	-79*
Cc1cccc(NS(=O)(=O)c2ccc(NC(=O)CN(c3cc([N+](=O)[O-])ccc3C)S(C)(=O)=O)cc2)c1	101
Cc1ccc(N=Nc2c(C)[nH]n(C(N)=S)c2=O)cc1	-116*
CC1=NN(c2ccccc2)C(=O)C1N=Nc1ccccc1 (stereo unspecified)	-222*
O=C(NCc1cccs1)Nc1cccc(Cl)c1	-120*
CCc1ccc(NC(=O)CSc2nnnn2C)cc1	-132*
O=C(Cc1ccccc1F)Nc1ccccc1-c1ccccc1	-85*
